According to PubChem BioAssay (Tox21):
Results filed as inconclusive are left out. Activity calls are given as the source filed them. Unless noted, calls follow the shape of the dose curve; as a rule, active = well fitted curve in the direction sought with a large enough effect in the repeat runs; inconclusive = weak or mixed curves; inactive = no such curve, though single readings can be large; an effect the other way counts as inactive or inconclusive.

Key:
[1] = target: Thyrotropin receptor (Homo sapiens) (UniProt P16473); assay: qHTS assay to identify small molecule agonists of the thyroid stimulating hormone receptor (TSHR) signaling pathway (AID 1224843; calls by dose curve; also: nearly all actives have a fitted effect of over 45% in size)
Outline: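 Agonist-mode screen: TSHR HEK293 cells received test chemicals for half an hour at room temperature, then HTRF cAMP detection reagents for one hour prior to fluorescence measurement. Each chemical ran as a 15-concentration series, triplicated.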

[2] = qHTS assay to identify small molecule agonists of the hypoxia (HIF-1) signaling pathway - cell viability counter screen (AID 1224844; calls by dose curve; also: nearly all actives have a fitted effect of over 50% in size)
Outline: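 CellTiter-Glo luminescence read-out, 30 min RT, taken in the same wells as the beta-lactamase HRE reporter assay; HRE-bla ME-180 cells, 0.5% dialyzed FBS, 17 hr compound treatment at 37C, 5% CO2.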

[3] = qHTS assay to identify small molecule agonists of H2AX (AID 1224845; active = well fitted activation curve with a large enough effect in the signal ratio in the repeat runs, not every such curve was filed as active; the % refers to the signal ratio)
Outline: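 Wild-type CHO-K1 cells, plated overnight, exposed 3hr at 37C to 15 concentrations (0.76% DMSO final). Lysed, then HTRF anti-pH2AX (S139) cryptate and anti-H2AX-d2 antibodies, 24 hr room temperature; 665/620 nm emission read.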

[4] = qHTS assay to identify small molecule agonists of H2AX - cell viability counter screen (AID 1224847; calls by dose curve; also: top concentration of the series differs between compounds; nearly all actives have a fitted effect of over 30% in size)
Outline: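 For this counter screen, overnight-attached CHO-K1 cells received test compounds (15 concentrations, 0.76% DMSO final); 3 hr later at 37C, CellTiter-Glo reagent was added and luminescence recorded after 30 min at room temperature.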

[5] = qHTS assay to identify small molecule antagonists of the estrogen related receptor (ERR) signaling pathway from Tox21 library (AID 1224848); also: nearly all actives have a fitted effect of over 50% in size
Outline: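 Quantitative high-throughput format: ERR reporter cells (2,000/well) pre-incubated 6 h, treated 18 h at 37 C with compounds in DMSO alongside positive and negative controls, then read by ONE-Glo luminescence.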

[6] = qHTS assay to identify small molecule agonists of the estrogen related receptor (ERR) signaling pathway from Tox21 library (AID 1224849; calls by dose curve; also: nearly all actives have a fitted effect of over 15% in size); conditions: ERR reporter cell line, ONE-Glo luciferase, 18 h; at 92.4 µM (top of the series) unless noted
Outline: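 Luminescence readout (ONE-Glo, 30 min RT) after 18 h compound exposure at 37 C of NTP-supplied ERR reporter cells; cells were plated 6 h before compound addition by pin tool.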

[7] = qHTS RealTime-Glo MT Cell Viability Assay in HepG2 cells - 24 hour (AID 1224867); also: nearly all actives have a fitted effect of over 50% in size
Outline: (§1)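 Compound treatment began 5 h after plating HepG2 cells (600/well) with NanoLuc luciferase and prosubstrate. Plates stayed at 37 C for 40 h; luminescence was captured at six time points, 0 h through 40 h.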

[8] = qHTS RealTime-Glo MT Cell Viability Assay in HEK293 cells - 32 hour (AID 1224868); also: top concentration of the series differs between compounds; nearly all actives have a fitted effect of over 50% in size
Outline: (§2)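 Quantitative high-throughput screen of the Tox21 10K library in HEK293: cells and RealTime-Glo reagents plated together, compound added at 5 h, luminescence monitored through 40 h at 37 C.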

[9] = A CellTox Green Cytotoxicity Assay to monitor cytotoxicity in HEK293 cells - 0 hour (AID 1224869); also: nearly all actives have a fitted effect of over 50% in size
Outline: (§3)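 Read-out: fluorescence of a cell-impermeant cyanine dye staining DNA of dead cells, proportional to cytotoxicity. HEK293, 600 cells/well with reagent, compound (23 nL DMSO) added after 5 h; reads at 0, 8, 16, 24, 32, 40 h.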

[10] = A CellTox Green Cytotoxicity Assay to monitor cytotoxicity in HEK293 cells - 40 hour (AID 1224871); also: nearly all actives have a fitted effect of over 45% in size
Outline: as §3

[11] = qHTS RealTime-Glo MT Cell Viability Assay in HEK293 cells - 16 hour (AID 1224872)
Outline: as §2

[12] = qHTS RealTime-Glo MT Cell Viability Assay in HepG2 cells - 8 hour (AID 1224873); also: nearly all actives have a fitted effect of over 55% in size
Outline: (§4)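 HepG2 cells (600/well) mixed with RealTime-Glo MT reagent, settled 5 h at 37 C/5% CO2 before compound addition. Nonlytic NanoLuc luminescence from viable-cell prosubstrate reduction read repeatedly during 40 h treatment at 37 C.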

[13] = qHTS RealTime-Glo MT Cell Viability Assay in HEK293 cells - 40 hour (AID 1224874); conditions: RealTime-Glo luminescence; max response: hits give low values; also: nearly all actives have a fitted effect of over 50% in size
Outline: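 Luminescence readout at each listed time point; HEK293, 600 cells/well, RealTime-Glo MT reagent added with cells; compounds pinned (23 nL in DMSO) after 5 h at 37 C; continuous culture at 37 C.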

[14] = A CellTox Green Cytotoxicity Assay to monitor cytotoxicity in HEK293 cells - 24 hour (AID 1224875); also: nearly all actives have a fitted effect of over 45% in size
Outline: as §3

[15] = A CellTox Green Cytotoxicity Assay to monitor cytotoxicity in HepG2 cells - 16 hour (AID 1224876); also: nearly all actives have a fitted effect of over 45% in size
Outline: (§5)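 HepG2, 600 cells/well premixed w/ CellTox Green; 5 h settle, 37 C/5% CO2; pintool cpd add (DMSO); 37 C, 40 h; fluorescence read at 0, 8, 16, 24, 32, 40 h.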

[16] = A CellTox Green Cytotoxicity Assay to monitor cytotoxicity in HepG2 cells - 24 hour (AID 1224878); also: nearly all actives have a fitted effect of over 45% in size
Outline: as §5

[17] = A CellTox Green Cytotoxicity Assay to monitor cytotoxicity in HepG2 cells - 40 hour (AID 1224879); also: nearly all actives have a fitted effect of over 40% in size
Outline: as §5

[18] = qHTS RealTime-Glo MT Cell Viability Assay in HepG2 cells - 40 hour (AID 1224870); also: nearly all actives have a fitted effect of over 50% in size
Outline: as §4

[19] = qHTS RealTime-Glo MT Cell Viability Assay in HepG2 cells - 32 hour (AID 1224877); also: nearly all actives have a fitted effect of over 55% in size
Outline: as §1

[20] = qHTS assay to identify small molecule agonists of the hypoxia (HIF-1) signaling pathway (AID 1224846; active = well fitted activation curve with a large enough effect in the signal ratio in the repeat runs, not every such curve was filed as active; the % refers to the signal ratio)
Outline: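 Beta-lactamase FRET read-out (CCF4-AM substrate) from ME-180 cells carrying an HRE-driven bla reporter, after 17 hrs compound exposure at 37C/5% CO2. Cells were seeded at 2,000 per well in 0.5% dialyzed FBS medium and preincubated 5 hrs.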
% is scaled to controls: 0 for no effect and ±100 for the full control effect.

Sequence of Thyrotropin receptor (Homo sapiens) (P16473 whole entry, looked up): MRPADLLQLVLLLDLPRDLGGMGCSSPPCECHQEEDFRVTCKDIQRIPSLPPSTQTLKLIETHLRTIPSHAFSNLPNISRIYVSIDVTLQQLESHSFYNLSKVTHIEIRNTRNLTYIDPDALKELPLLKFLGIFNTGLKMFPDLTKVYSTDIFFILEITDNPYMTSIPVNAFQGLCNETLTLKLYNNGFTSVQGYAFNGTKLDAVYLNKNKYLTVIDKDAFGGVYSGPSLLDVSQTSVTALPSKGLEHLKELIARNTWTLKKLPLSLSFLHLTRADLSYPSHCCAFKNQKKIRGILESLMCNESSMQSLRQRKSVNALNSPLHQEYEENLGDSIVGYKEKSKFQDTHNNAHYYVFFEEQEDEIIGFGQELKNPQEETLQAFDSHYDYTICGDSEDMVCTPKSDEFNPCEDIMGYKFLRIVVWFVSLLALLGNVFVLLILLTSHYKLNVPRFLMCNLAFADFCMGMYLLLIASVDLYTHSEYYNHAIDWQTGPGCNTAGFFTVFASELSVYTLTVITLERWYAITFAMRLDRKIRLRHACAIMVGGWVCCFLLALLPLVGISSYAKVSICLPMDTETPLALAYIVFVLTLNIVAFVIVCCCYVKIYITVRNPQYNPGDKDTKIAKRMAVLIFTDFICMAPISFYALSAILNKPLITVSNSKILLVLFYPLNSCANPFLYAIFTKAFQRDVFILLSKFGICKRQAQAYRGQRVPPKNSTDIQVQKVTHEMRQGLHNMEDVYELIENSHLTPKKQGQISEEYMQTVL

C[C@H](CCC(=O)O)[C@H]1CC[C@H]2[C@@H]3C(=O)C[C@@H]4CC(=O)CC[C@]4(C)[C@H]3CC(=O)[C@]12C
inactive: Potency [1] | outcome [2] | outcome [3] | Potency [4] | Potency [5] | activity change, positive = activation [6] -0.444% [at 42.5 µM] | outcome [7] | Potency [8] | outcome [9] | Potency [10] | Potency [11] | outcome [12] | max response [13] 4.35% | outcome [14] | outcome [15] | outcome [16] | Potency [17]

CC(=O)CCCCn1c(=O)c2c(ncn2C)n(C)c1=O
inactive: Potency [1] | outcome [2] | outcome [3] | Potency [4] | Potency [5] | activity change, positive = activation [6] -5.11% [at 42.5 µM] | outcome [7] | Potency [8] | outcome [9] | outcome [18] | Potency [10] | Potency [11] | outcome [12] | max response [13] -0.881% | outcome [14] | outcome [15] | outcome [19] | outcome [16] | Potency [17]

CCO[Si](CCCS)(OCC)OCC
inactive: Potency [1] | outcome [2] | outcome [20] | Potency [4] | Potency [5] | activity change, positive = activation [6] 5.01% | outcome [7] | Potency [8] | outcome [9] | outcome [18] | Potency [10] | outcome [12] | max response [13] 16.1% | outcome [14] | outcome [15] | outcome [19] | outcome [16] | Potency [17]

CC(C(=O)O)c1ccc2c(c1)CC(=O)c1ccccc1S2 (stereo not given)
inactive: Potency [1] | outcome [2] | outcome [20] | Potency [4] | Potency [5] | activity change, positive = activation [6] 4.13% [at 42.5 µM] | outcome [7] | Potency [8] | outcome [9] | outcome [18] | Potency [10] | Potency [11] | outcome [12] | max response [13] -2.02% | outcome [14] | outcome [15] | outcome [19] | outcome [16] | Potency [17]

CCN1CCc2nc(N)oc2CC1
inactive: Potency [1] | outcome [2] | outcome [3] | outcome [7] | Potency [8] | outcome [9] | outcome [18] | Potency [11] | outcome [12] | max response [13] 0.505% | outcome [14] | outcome [15] | outcome [19] | outcome [16] | Potency [17]

Cc1ccccc1OCC(O)CO (stereo not given)
inactive: Potency [1] | outcome [2] | outcome [3] | Potency [4] | Potency [5] | activity change, positive = activation [6] 1.39% [at 42.5 µM] | Potency [8] | outcome [9] | outcome [18] | Potency [11] | outcome [12] | max response [13] 1.4% | outcome [14] | outcome [15] | outcome [16] | Potency [17]

C=C(C)C1CCC(C)(O)CC1 (stereo not given)
inactive: Potency [1] | outcome [2] | outcome [3] | outcome [20] | outcome [7] | Potency [8] | outcome [9] | outcome [18] | Potency [11] | outcome [12] | max response [13] 2.04% | outcome [14] | outcome [15] | outcome [19] | outcome [16] | Potency [17]
